Compounds with a hit are over-represented: about 2.4% of the library has one in this group of screens.
Cardiac RTF inh: cardiac RTF calcium desensitization | inhibition, % at 7.15 µM | IANBD-labeled cardiac RTF, Ca2+ fluorescence | AID 493244 | 340,000 compounds, 0.12% hits;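 active = inhibition above the mean inhibition of all tested compounds plus 3 SD, cut at about 17% in these data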;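 also: assay run at fixed EC70 calcium of 1.6 mM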
cardiac RTF act: cardiac RTF calcium sensitization; P19429+P45379; IANBD-labeled TnC RTF fluorescence at EC20 calcium; 0% EC20 calcium, 100% full calcium; 340,000 compounds, 0.24% hits; activation, % at 7.2 µM;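 active = activation above the mean over all tested compounds plus 3 SD, cut at about 30% in these data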;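 also: rise in fluorescence read as greater calcium sensitivity of cardiac thin filaments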
ANO1 block: inhibitors of mouse TMEM16A calcium-activated chloride channel | HEK293 TMEM16A/YFP iodide influx fluorescence, ionomycin | 310,000 compounds, 1.2% hits | normalized B-score (activity score, 25-100; higher = stronger inhibition) at 10 µM | AID 588511;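 active = ratio plate-corrected score three or more library SD toward inhibition, starting fluorescence score within five deviations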;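 also: score derived from kinetic fluorescence span divided by baseline fluorescence per well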
TMEM16A act: activators or potentiators of mouse TMEM16A chloride channel. AID 623877. HEK293 TMEM16A/YFP-H148Q/I152L, iodide quench fluorescence; stronger effect = lower value. 340,000 compounds, 0.3% hits. B-score at 10 µM. Q8BHY3;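 active = fluorescence-ratio B-score plate-corrected deviation score at least 3 library SD below zero, with starting fluorescence score within 5 deviations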;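 also: channel opened by trigger with iodide after compound preincubation; score built on the fluorescence ratio of max minus min over baseline; more negative score means more quench and so TMEM16A activation or potentiation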
CRFR2-BP antag: antagonists of CRF-binding protein/CRF-R2 receptor complex | HEK293 CRF-R2/CRF-BP, CRF-induced calcium fluorescence | inhibition, % at 11.8 µM | 350,000 compounds, 0.59% hits;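 active = inhibition of the ligand-induced calcium signal above about 50% at the single tested concentration, limit read from the data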
CRFR2-BP ag: CRF-BP/CRF-R2 complex agonism | HEK293 CRF-R2/CRF-BP, calcium dye fluorescence (FLIPR); percent of saturating CRF peptide response | activation, % at 13.2 µM | AID 588473 | 350,000 compounds, 0.46% hits;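 active = activation of at least 50%, plus an integration ratio under a set limit after plate pattern correction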;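 also: plate controls were neutral control wells without compound for no effect and CRF at EC100 for full effect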
RTF Ca inh conf: confirmation of inhibitors of cardiac thin filament calcium sensitivity; reconstituted cardiac thin filaments, calcium sensitivity fluorescence; inhibition, % at 7.15 µM; shares compounds with Cardiac RTF inh; 360 compounds, 8% hits; in the data active = inhibition above about 18%
TMEM16A reconf: reconfirmed blocker of mouse TMEM16A calcium-activated chloride channel; HEK293 TMEM16A/YFP-H148Q, iodide quench fluorescence; ionomycin added to raise cell calcium; AID 652189; shares compounds with ANO1 block; 2,300 compounds, 39% hits; inhibition, % at 10 µM;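 active = mean duplicate percent inhibition, scaled so buffer wells are 0 and the reference blocker 100, over three buffer SD above buffer mean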
TMEM16A Ca cntr: counter-screen for TMEM16A inhibitors: effect on calcium mobilization; 2,300 compounds, 2% hits; calcium response (% of ionomycin), % at 10 µM; shares compounds with ANO1 block; TMEM16A/YFP HEK293, Fluo4 calcium mobilization;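 active = duplicate-averaged calcium signal over 20% of the ionomycin maximum, relative to buffer baseline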;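 also: each well's signal is peak minus trough fluorescence divided by its pre-addition baseline; 0% = buffer wells and 100% = ionomycin wells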
YFP-HEK293 quench: acts in parental YFP-HEK293 cells lacking TMEM16A, counter-screen. iodide YFP quench, ionomycin. 2,300 tested, under 10 active. AID 652233. shares compounds with ANO1 block. YFP ratio F(max-min)/F0 at 10 µM;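 active = yellow fluorescent protein signal ratio exceeding the buffer control mean by over 5 SD of those controls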;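 also: ratio is mean of duplicate wells from kinetic YFP trace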
ClC-1 rat inh: blocks the rat ClC-1 voltage-dependent chloride channel; shares compounds with ANO1 block; 2,300 tested, under 10 active; CHO ClC-1-YFP, iodide influx fluorescence quench; iodide control reads 0, buffer control 100; ratio percent, % at 10 µM;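 active = duplicate-mean ratio percent above the mean of iodide-only control wells, which defines zero, plus 5 of their SD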;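 also: higher percent means stronger block of ClC-1 iodide influx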
An asterisk follows results filed as active; i = inactive; . = no result shown; ! = not confirmed by another sample.

SMILES	Cardiac RTF inh	cardiac RTF act	ANO1 block	TMEM16A act	CRFR2-BP antag	CRFR2-BP ag	others
CN(C)[C@@H]1C(=O)C(C(N)=O)=C(O)[C@@]2(O)C(=O)C3=C(O)c4c(O)cccc4[C@@](C)(O)C3[C@H](O)C12 (stereo partly drawn)	20.5*!	10.5	i	i	-11.6	1.7	RTF Ca inh conf=-4.8
Cc1ccc(N2C(=O)NC(=O)/C(=C\c3cn(CC(=O)O)c4ccccc34)C2=O)cc1	-11.4	14.3	i	i	-9.5	12.9
CC(C)[N+]12CCC(CC1)C(C(O)(c1ccccc1)c1ccccc1)C2 (stereo not drawn)	-2.6	-1.0	i	i	-15.7	0.7
Cc1ccc(OC(=O)N(C)C[C@@H]2OCc3cnnn3CCCC(=O)N([C@@H](C)CO)C[C@@H]2C)cc1	.	.	.	.	60.1*	1.8
CCN(CC)c1ccc(N=Cc2c(O)n(CCC3=CCCCC3)c(=O)[nH]c2=O)cc1	-10.0	5.4	i	i	-131.5	115.3*
CCOC(=O)C1(CCc2ccccc2)CCN(Cc2ccc3c(c2)OCCO3)CC1	-0.1	-1.2	25*	i	-35.2	3.3	TMEM16A reconf=i;TMEM16A Ca cntr=i;YFP-HEK293 quench=-1.06;ClC-1 rat inh=-7.5
CC(C)(C)c1cc(C=C(C#N)C#N)cc(C(C)(C)C)c1O	8.6	2.0	100*	i	35.1	53.4*
O=C(NCC1=C(c2ccc3ccccc3c2)C[C@@H]2CC[C@H]1N2Cc1ccco1)c1ccc([N+](=O)[O-])cc1	.	.	.	.	-11.3	-2.1
O=c1[nH]c(=O)n(-c2ccccc2F)c(O)c1/C=C1\C=Nc2ccccc21	-11.9	-2.7	i	i	-29.7	3.2
O=C(c1ccc(Cl)cc1)C1CCCN(Cc2ccc3ncccc3c2)C1 (stereo not drawn)	-1.3	-3.3	25*	i	-3.8	12.6
COc1ccc2[nH]c(C)c(CCNCc3cc(OC)c4c(c3)OCO4)c2c1	-5.4	-2.2	.	i	-9.6	3.9
COC(=O)C1=C(c2cccc(OC)c2OC)C[C@@H]2CC[C@H]1N2C(=O)NCCS(C)=O (stereo partly drawn)	-4.4	-5.4	100*	i	-0.1	0.3	TMEM16A reconf=i;TMEM16A Ca cntr=i;YFP-HEK293 quench=-1.03;ClC-1 rat inh=-9.5
Cc1cc(N(CCCl)CCCl)ccc1/C=N/N=C(\N)c1cnccn1	-3.1	5.5	i	i	-19.6	0.5
CCC1(CC)C(=O)N(Cc2ccccc2)C(=O)N(Cc2ccccc2)C1=O	-4.4	-5.7	i	i	86.6*	9.9
O=c1[nH]c(=O)n(-c2ccc(F)cc2)c(O)c1/C=C1\C=Nc2ccccc21	-11.2	6.6	i	i	-47.5	102.1*
O=C(COc1ccccc1)c1cn(Cc2ccccc2)c2ccccc12	1.1	7.9	i	i	11.3	15.4	TMEM16A reconf=i;TMEM16A Ca cntr=i;YFP-HEK293 quench=-0.762;ClC-1 rat inh=12.0
Cc1ccc(OC(=O)N(C)C[C@@H]2OCc3cnnn3CCCC(=O)N([C@H](C)CO)C[C@H]2C)cc1	.	.	.	.	-1.4	-1.1
C[C@]1(O)CCC2C3CC[C@H]4C[C@@H](OC(=O)[C@@H](N)CCCCN)CC[C@]4(C)C3CC[C@@]21C (stereo partly drawn)	.	.	.	.	-38.0	-0.1
CCOC(=O)C1(CCc2ccccc2)CCN(Cc2ccc(NC(C)=O)cc2)CC1	1.7	4.0	i	i	-1.4	1.0
Cn1cccc1CN1CCN(C(=O)COc2ccccc2)CC1	-3.2	0.7	i	i	-2.7	0.4
Cc1cc2c(C(F)(F)F)cc(=O)oc2c2c1NCCC2	-105.2	63.1*	i	i	-214.5	178.4*	TMEM16A reconf=18.0%*;TMEM16A Ca cntr=30.0%*;YFP-HEK293 quench=-0.942;ClC-1 rat inh=-3.5
Nc1ccc2nonc2c1[N+](=O)[O-]	-130.6	102.2*	i	i	-31.3	70.1*
CC(C)CNP(=S)(c1ccccc1)C(C)(C)C (stereo not drawn)	-1.1	5.9	i	i	65.6*	-0.7
COC(=O)C1=C(c2cccc(C#N)c2)C[C@@H]2CC[C@H]1N2C(=O)NCc1cccc2ccccc12	-9.6	9.0	.	i	-4.0	0.8
CN(c1ccc(O)cc1)c1ccc([N+](=O)[O-])c2nonc12	.	.	.	.	-5.6	0.6
SMILES	Cardiac RTF inh	cardiac RTF act	ANO1 block	TMEM16A act	CRFR2-BP antag	CRFR2-BP ag	others
Cc1cc(N(CCCl)CCCl)ccc1C=Cc1ccncn1	-94.7	78.6*	.	i	-48.9	37.3
COc1ccc(C(SCC(NC(=O)OCc2ccccc2)C(=O)O)c2ccc(OC)cc2)cc1 (stereo not drawn)	.	.	.	.	28.0	1.3
CCOc1ccccc1CN1C2CCC1CC(c1ccc(C)cc1)C2 (stereo not drawn)	0.6	3.0	i	i	-30.6	10.6
COC1C(OC(=O)c2ccc(C)[nH]2)C(O)C(Oc2ccc3c(O)c(NC(=O)c4ccc(O)c(CC=C(C)C)c4)c(=O)oc3c2Cl)OC1(C)C (stereo not drawn)	-1.4	4.0	100*	i	18.6	-0.4
COc1ccc(CNCCc2c(C)[nH]c3ccc(OC(F)(F)F)cc23)c(OC)c1	-7.7	0.7	i	i	-12.2	0.8
c1ccc(CCCN2CCN(CCOC(c3ccccc3)c3ccccc3)CC2)cc1	-13.9	0.1	i	i	18.1	0.0
O=c1[nH]c(O)c(C=Nc2ccccc2Oc2ccccc2)c(=O)[nH]1	0.6	19.8	i	i	-1.3	0.7
CCOC(=O)C1SC2(C(F)(F)F)CC1(O)c1c(C)cc(C)nc1O2 (stereo not drawn)	-0.2	7.5	25*	i	-4.3	-0.1	TMEM16A reconf=i;TMEM16A Ca cntr=i;YFP-HEK293 quench=-0.947;ClC-1 rat inh=-2.5
COC(=O)Cn1cc(/C=C2\C(=O)NC(=O)N(c3ccccc3)C2=O)c2ccccc21	-10.3	4.6	i	i	-48.0	87.3*
Fc1ccc(C(OCCN2CCN(CCCc3ccccc3)CC2)c2ccc(F)cc2)cc1	17.1*	-2.7	i	i	-15.4	3.0	RTF Ca inh conf=-1.9

Source: PubChem
